# ± gives the standard deviation of the averaged measurements. The full data set covers some 5,400 targets. This sample favours those with the largest changes.
# Compound: Nc1nc2c(ncn2[C@@H]2O[C@H](COP(=O)(O)OP(=O)(O)OP(=O)(O)O)[C@@H](O)[C@H]2O)c(=O)[nH]1 [guanosine triphosphate]
# Assay: NP40-soluble protein abundance relative to vehicle (solubility fold change) (ratio); higher = more soluble protein in presence of GTP
# Method: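 Solubility proteome profiling in Jurkat crude lysate. Lysate was treated with Mg-GTP (0.1-10 mM) for 10 min at room temperature and 3 min at 37 °C, then solubilised with 0.8% NP40 and benzonase, followed by ultracentrifugation. Proteins were quantified by TMT10 LC-MS/MS; the value is the NP40-soluble abundance relative to the NP40-processed vehicle, from 3 independent experiments.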
# UniProt P62879, sequence (P62879 whole entry): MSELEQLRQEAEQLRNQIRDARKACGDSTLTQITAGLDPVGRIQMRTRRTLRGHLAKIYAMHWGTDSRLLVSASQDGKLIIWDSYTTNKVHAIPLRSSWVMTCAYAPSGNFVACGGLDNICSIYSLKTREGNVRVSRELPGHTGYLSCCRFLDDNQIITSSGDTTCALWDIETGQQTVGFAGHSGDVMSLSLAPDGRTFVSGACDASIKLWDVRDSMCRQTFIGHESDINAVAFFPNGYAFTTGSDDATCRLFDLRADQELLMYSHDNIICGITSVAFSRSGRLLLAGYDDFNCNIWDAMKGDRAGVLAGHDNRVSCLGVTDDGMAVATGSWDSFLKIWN
# UniProt Q8N766, sequence (Q8N766 whole entry): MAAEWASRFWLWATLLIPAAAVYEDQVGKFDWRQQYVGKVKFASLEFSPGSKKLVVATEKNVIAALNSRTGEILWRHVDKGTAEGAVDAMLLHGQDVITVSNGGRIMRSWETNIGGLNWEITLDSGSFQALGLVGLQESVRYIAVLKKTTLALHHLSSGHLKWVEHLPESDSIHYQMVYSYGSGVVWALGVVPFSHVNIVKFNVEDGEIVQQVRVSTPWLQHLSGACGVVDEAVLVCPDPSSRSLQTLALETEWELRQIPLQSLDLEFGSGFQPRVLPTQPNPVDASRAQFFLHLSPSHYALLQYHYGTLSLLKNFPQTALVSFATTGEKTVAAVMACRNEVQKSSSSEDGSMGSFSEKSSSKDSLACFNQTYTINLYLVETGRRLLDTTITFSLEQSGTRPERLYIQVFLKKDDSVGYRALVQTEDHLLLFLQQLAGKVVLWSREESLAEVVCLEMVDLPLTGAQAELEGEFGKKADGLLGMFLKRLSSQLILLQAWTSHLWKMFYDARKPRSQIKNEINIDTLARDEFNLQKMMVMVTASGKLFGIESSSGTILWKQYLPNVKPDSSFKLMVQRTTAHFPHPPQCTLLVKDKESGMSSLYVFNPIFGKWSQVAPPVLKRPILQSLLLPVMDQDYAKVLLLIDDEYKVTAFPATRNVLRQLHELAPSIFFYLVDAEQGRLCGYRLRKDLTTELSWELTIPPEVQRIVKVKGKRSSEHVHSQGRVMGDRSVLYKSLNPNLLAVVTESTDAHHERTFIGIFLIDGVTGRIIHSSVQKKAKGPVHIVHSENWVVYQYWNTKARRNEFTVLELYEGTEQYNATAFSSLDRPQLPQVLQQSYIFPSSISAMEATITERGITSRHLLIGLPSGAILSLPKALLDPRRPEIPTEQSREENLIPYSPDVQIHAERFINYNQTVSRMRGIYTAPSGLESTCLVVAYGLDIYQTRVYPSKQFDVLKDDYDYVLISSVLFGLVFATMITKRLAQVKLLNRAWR
# UniProt Q16643, sequence (Q16643 whole entry): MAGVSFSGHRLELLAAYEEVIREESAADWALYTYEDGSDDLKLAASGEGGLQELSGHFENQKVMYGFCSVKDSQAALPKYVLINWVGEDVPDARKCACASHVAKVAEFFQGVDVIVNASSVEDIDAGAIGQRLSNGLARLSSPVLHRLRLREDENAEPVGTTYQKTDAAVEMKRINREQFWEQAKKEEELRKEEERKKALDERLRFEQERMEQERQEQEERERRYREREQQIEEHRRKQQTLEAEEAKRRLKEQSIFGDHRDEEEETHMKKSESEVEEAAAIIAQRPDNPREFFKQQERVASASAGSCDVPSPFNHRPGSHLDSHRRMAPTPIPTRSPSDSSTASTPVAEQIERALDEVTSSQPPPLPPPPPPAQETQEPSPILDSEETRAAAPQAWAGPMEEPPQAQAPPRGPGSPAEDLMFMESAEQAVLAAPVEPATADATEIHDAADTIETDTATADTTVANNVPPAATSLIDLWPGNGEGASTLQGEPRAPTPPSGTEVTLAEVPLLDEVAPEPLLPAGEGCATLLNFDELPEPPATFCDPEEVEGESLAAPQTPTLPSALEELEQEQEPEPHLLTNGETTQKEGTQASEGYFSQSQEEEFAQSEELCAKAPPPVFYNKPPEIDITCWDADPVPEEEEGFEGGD
# UniProt Q8IW45, sequence (Q8IW45 whole entry): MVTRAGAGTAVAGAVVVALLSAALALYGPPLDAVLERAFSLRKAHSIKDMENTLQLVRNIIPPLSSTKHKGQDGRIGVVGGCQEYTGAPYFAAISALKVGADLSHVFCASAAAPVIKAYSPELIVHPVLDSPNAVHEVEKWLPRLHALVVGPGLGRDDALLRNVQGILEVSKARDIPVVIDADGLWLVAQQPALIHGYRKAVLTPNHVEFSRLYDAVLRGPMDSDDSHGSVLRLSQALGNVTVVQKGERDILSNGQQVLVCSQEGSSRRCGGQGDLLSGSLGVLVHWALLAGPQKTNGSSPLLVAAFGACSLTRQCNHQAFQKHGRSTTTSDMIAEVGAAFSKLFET
# UniProt Q14974, sequence (Q14974 whole entry): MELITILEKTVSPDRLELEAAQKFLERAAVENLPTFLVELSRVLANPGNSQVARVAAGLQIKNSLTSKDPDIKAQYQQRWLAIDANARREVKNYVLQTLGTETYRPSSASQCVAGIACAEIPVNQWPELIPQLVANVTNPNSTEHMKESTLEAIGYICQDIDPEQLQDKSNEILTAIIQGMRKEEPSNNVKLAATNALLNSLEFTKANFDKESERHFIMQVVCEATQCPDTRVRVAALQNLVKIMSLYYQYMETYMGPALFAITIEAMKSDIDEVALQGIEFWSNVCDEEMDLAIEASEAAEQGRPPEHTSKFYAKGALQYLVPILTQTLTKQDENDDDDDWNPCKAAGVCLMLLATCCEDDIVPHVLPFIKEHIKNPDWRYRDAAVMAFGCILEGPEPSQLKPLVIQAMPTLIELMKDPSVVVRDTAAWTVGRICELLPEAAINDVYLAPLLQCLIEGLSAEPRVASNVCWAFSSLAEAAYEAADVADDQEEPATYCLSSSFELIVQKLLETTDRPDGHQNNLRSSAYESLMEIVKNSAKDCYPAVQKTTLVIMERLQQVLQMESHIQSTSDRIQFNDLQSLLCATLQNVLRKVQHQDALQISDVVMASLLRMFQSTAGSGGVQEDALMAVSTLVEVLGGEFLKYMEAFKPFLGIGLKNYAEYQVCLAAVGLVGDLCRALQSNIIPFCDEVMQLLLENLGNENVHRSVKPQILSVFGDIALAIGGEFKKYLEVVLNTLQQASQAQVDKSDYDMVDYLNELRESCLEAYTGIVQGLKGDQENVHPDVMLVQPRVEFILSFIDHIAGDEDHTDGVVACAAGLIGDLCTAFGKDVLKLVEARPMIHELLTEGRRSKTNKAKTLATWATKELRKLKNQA
Target,NP40-soluble protein abundance (concentration: 0.1mM),NP40-soluble protein abundance (concentration: 0.5mM),NP40-soluble protein abundance (concentration: 1mM),NP40-soluble protein abundance (concentration: 2mM),NP40-soluble protein abundance (concentration: 4mM),NP40-soluble protein abundance (concentration: 6mM),NP40-soluble protein abundance (concentration: 8mM),NP40-soluble protein abundance (concentration: 10mM)
UniProt Q8N766|Q8N766-2|Q8N766-3|Q8N766-4,1.01 ± 0.055,1.03 ± 0.1,0.938 ± 0.046,0.964 ± 0.12,0.951 ± 0.098,0.926 ± 0.093,0.901 ± 0.015,0.897 ± 0.063
UniProt Q8IW45|Q8IW45-2,1.01 ± 0.071,0.978 ± 0.074,0.985 ± 0.038,0.945 ± 0.021,0.969 ± 0.013,0.915 ± 0.045,0.954 ± 0.077,0.91 ± 0.035
UniProt Q16643|Q16643-2|Q16643-3,0.894 ± 0.061,0.888 ± 0.11,0.903 ± 0.11,0.905 ± 0.11,1.08 ± 0.1,1.24 ± 0.11,1.52 ± 0.15,1.81 ± 0.12
UniProt P62879,0.978 ± 0.035,1.01 ± 0.064,0.917 ± 0.031,0.947 ± 0.074,0.924 ± 0.05,0.937 ± 0.054,0.913 ± 0.048,0.893 ± 0.09
KPNB1 (UniProt Q14974),0.986 ± 0.053,0.988 ± 0.03,1.01 ± 0.035,0.989 ± 0.037,1.01 ± 0.041,0.993 ± 0.033,1 ± 0.033,0.992 ± 0.028

# — the supplement of paper PMC6411743
